Source: PubChem (NMMLSC)
RGS7-Gao reg = RGS7-Galphao binding modulators, primary screen, biochemical, multiplexed bead flow cytometry; actives lie on both sides; binding response (% of control), % at 10 µM; actives 0.35% (n = 220,000); in the data active means binding response below about 49% or above about 150%; inconclusive means no clear call, values can overlap the other calls; inactive means in between;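 further: fluorescent Galphao held in activated GDP-AlF4 state binding bead-coupled RGS7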
Target sequence (P09471 whole entry, looked up): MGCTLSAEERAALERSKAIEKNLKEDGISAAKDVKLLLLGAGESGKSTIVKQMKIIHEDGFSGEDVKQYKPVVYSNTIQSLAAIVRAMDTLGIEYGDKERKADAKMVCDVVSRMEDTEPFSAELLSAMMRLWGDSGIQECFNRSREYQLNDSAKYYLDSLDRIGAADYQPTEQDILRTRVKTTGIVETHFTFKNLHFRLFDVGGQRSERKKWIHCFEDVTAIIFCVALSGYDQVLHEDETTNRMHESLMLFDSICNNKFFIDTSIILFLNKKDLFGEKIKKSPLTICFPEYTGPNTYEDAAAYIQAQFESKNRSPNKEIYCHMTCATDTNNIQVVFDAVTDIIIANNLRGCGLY
RGS4-Gao reg = modulators of RGS4 binding to Galphao, primary screen, biochemical, multiplexed bead flow cytometry; actives lie on both sides; binding response (% of control), % at 10 µM; AID 1415, 2008; actives 0.33% (n = 220,000); in the data active means binding response below about 49% or above about 150%; inactive means in between;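 further: fluorescent Galphao activated with aluminum fluoride binding bead-coupled RGS4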
RGS16-Gao HTS = modulators of RGS16 binding to Galphao, primary screen, biochemical, human proteins, multiplexed bead flow cytometry. bead-based flow cytometry RGS16-Galphao binding, fluorescence; actives lie on both sides. Regulator of G-protein signaling 16 (Homo sapiens) + Guanine nucleotide-binding protein …. binding response (% of control), % at 10 µM. AID 1441, 2008. actives 0.38% (n = 220,000);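 further: Galphao activated by GDP with aluminum fluoride before binding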
RGS8-Gao = RGS8-Galphao binding modulators, primary screen, biochemical, multiplexed bead flow cytometry; actives lie on both sides; response (percent of control binding), % at 10 µM; actives 0.34% (n = 220,000); AID 1423, 2008; in the data active means response below about 60% or above about 140%; inactive means in between;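 further: Galphao activated as the GDP aluminium fluoride complex binding bead-coupled RGS8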
Avidin fluor = green autofluorescence of compounds with avidin beads – biophysical, 488/530 nm, flow cytometry, artefact control, profiling panel; compound fluorescence 488/530 nm; hits give high values; fluorescence (KMESF) at 10 µM; actives 0.38% (n = 220,000); in the data active means fluorescence above about 47
GSH fluor = compound fluorescence on glutathione beads, profiling panel, artefact control, biophysical, 488/530 nm, flow cytometry | GSH beads flow cytometry, compound fluorescence 488/530 nm; hits give high values | fluorescence (KMESF) at 10 µM | actives 0.25% (n = 190,000); in the data active means fluorescence above about 89;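 further: glutathione beads carrying GST-tagged Bcl family fusion proteins plus one bare bead set; values are compound well signal with DMSO vehicle wells as background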
RGS-Gao = modulators of RGS–Galpha-o binding, primary screen, biochemical, multiplexed beads, flow cytometry, RGS4/7/8/16/19 | actives 99% (n = 1,600) | RGS4–Galpha-o binding response, % at 10 µM | AID 1504, 2009 | shares compounds with RGS16-Gao HTS | multiplexed bead flow cytometry;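 further: fluorescently labeled Galpha-o bound to GDP with aluminium fluoride binding biotinylated RGS beads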
Target sequence (P09471 whole entry, looked up): as above
Target sequence (P49798 whole entry, looked up): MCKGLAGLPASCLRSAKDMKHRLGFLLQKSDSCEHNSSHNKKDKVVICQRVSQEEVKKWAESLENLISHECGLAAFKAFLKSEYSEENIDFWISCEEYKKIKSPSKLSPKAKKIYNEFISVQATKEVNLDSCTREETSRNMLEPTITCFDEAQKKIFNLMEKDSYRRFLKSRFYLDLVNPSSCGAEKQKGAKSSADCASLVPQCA
Avidin counter = disruption of biotin probe capture by avidin, counter-screen for RGS protein interaction modulators, biochemical, flow cytometry, bead-based. shares compounds with RGS16-Gao HTS. streptavidin beads, fluorescein-biotin binding. inhibition, % at 10 µM. 1,700 tested, under 10 active. AID 1783, 2009;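 active means inhibition above 50%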;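 further: median green fluorescence of gated singlet beads compared with DMSO control wells; 0% = DMSO wells and 100% = complete loss of bead fluorescence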
RGS8-Gao confirm = RGS8-Galphao binding modulators, confirmation, biochemical, multiplexed bead flow cytometry, single concentration; shares compounds with RGS16-Gao HTS; bead-based flow cytometry RGS8-Galphao binding, fluorescence; actives lie on both sides; binding response (% of control), % at 10 µM; actives 3% (n = 1,700); in the data active means binding response below about 72% or above about 130%; inactive means in between;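 further: Galphao activated as GDP AlF4 complex before binding bead RGS8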
RGS7-Gao confirm = RGS7-Galphao binding modulators, confirmation, biochemical, multiplexed bead flow cytometry, single concentration; shares compounds with RGS16-Gao HTS; bead-based flow cytometry RGS7-Galphao binding; actives lie on both sides; response (percent of control binding), % at 10 µM; actives 7.8% (n = 1,700); AID 1837, 2009; in the data active means response below about 75% or above about 130%; inactive means in between;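 further: fluorescent Galphao activated with GDP and aluminum fluoride binding bead-coupled RGS7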
RGS16-Gao conf = modulators of RGS16-Galphao protein binding, confirmation, biochemical, single concentration, multiplexed bead flow cytometry | response (% of control binding), % at 10 µM | shares compounds with RGS16-Gao HTS | AID 1838, 2009 | actives 4% (n = 1,700) | bead-based flow cytometry; actives lie on both sides; in the data active means response below about 74% or above about 130%; inactive means in between;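 further: Galphao activated as the GDP aluminium fluoride complex binding bead-coupled RGS16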
RGS4-Gao confirm = modulators of RGS4-Galphao protein binding, confirmation, biochemical, single concentration, multiplexed bead flow cytometry. binding response (% of control), % at 10 µM. AID 1840, 2009. shares compounds with RGS16-Gao HTS. actives 4% (n = 1,700). actives lie on both sides; in the data active means binding response below about 74% or above about 130%; inactive means in between
RGS19-Gao single = regulators of RGS19-Galphao binding, confirmation, biochemical, single point, multiplexed bead flow cytometry; response (percent of control binding), % at 10 µM; shares compounds with RGS16-Gao HTS; actives 5% (n = 1,700); bead-based flow cytometry RGS19-Galphao binding; actives lie on both sides; AID 1841, 2009; in the data active means response below about 50% or above about 160%; inactive means in between;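 further: 100% = no compound control and 0% = blank background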
An asterisk follows results filed as active; ? = inconclusive; · = no result given; [ ] = remark or other dose. Rows were chosen to be rich in hits. Some 1.2% of all compounds tested hit in one or more screens of this group. Unless noted, how the calls were made is not given here.

SMILES	RGS7-Gao reg	RGS4-Gao reg	RGS16-Gao HTS	RGS8-Gao	Avidin fluor	GSH fluor	Avidin counter	RGS8-Gao confirm	RGS7-Gao confirm	RGS16-Gao conf	RGS4-Gao confirm	RGS19-Gao single	others
Oc1ccc(N2CCN(C(c3cccnc3)c3nnnn3Cc3ccccc3)CC2)cc1 (stereo not drawn)	-9.4*	-26.0*	-25.9*	8.1*	-4	29	-0.2	87.9	99.3	91.3	96.7	77.2
N#CC(=C1N=c2ccccc2=N1)c1c(O)[nH]c2ccccc12	99.5	90.2	91.0	98.2	9	11	·	·	·	·	·	·
COc1ccc(NC2SC(=O)N(C)C2=O)cc1 (stereo not drawn)	103.5	99.8	99.1	97.8	15	10	·	·	·	·	·	·
CC(C)c1ccccc1NC(=S)N(C)C	?	-47.1*	-25.4*	10.2*	-3	·	-0.4	102.4	101.4	102.5	101.9	96.4
CCOC(=O)c1ccc[n+](CC(=O)c2ccccc2)c1	113.2	114.5	13.8	54.4*	4	14	0.4	100.2	100.4	102.1	99.2	99.2	RGS-Gao=114.5*
CSc1ncc(CN2CCc3c([nH]c4ccccc34)C2c2cccc(O)c2)cn1 (stereo not drawn)	104.2	106.0	109.4	103.7	9	22	·	·	·	·	·	·
Cc1nc(Sc2ccc(Br)cc2)c(C#N)c(C)c1[N+](=O)[O-]	?	102.4	96.6	97.3	6	·	·	·	·	·	·	·
NC(=O)CSc1nnc(-c2ccco2)n1N	·	·	·	·	·	38	0.5	101.3	98.4	96.7	97.6	101.5
COc1ccc2[nH]cc(CCNS(=O)(=O)c3ccc(C)cc3)c2c1	?	101.9	99.5	102.1	5	·	·	·	·	·	·	·
Cn1ccnc1SCC(=O)n1c2c(c3ccccc31)CCCC2	59.9	59.9	16.4	54.9*	1	9	0.1	99.9	93.6	100.8	96.1	96.9	RGS-Gao=59.9*
CCOc1ccc(NC(=S)Nc2ccc(OCC)cc2)cc1	100.8	101.2	107.9	104.3	12	14	·	·	·	·	·	·
CN(C)C(=O)c1nc2ccc(Cl)cn2c1CNCc1ccccc1OC(F)(F)F	123.2	107.8	106.1	103.2	22	16	·	·	·	·	·	·
Cc1ccc(N=N/C(=C\O)C(=O)c2ccc(Cl)cc2)cc1	44.9*	42.2*	43.3	59.4*	15	6	-1.6	99.1	98.5	101.9	102.0	110.7
Cc1ccc(CN2CC(C(=O)Nc3cccc(S(=O)(=O)N4CCCCC4)c3)CC2=O)cc1 (stereo not drawn)	97.9	97.0	88.6	94.9	10	5	·	·	·	·	·	·
CCc1c(C(=O)NNC(=S)NC2CCCCC2)csc1C	?	98.2	100.1	100.7	8	15	·	·	·	·	·	·
O=C1CCNc2c(Cl)cccc21	?	97.7	100.0	99.6	3	·	·	·	·	·	·	·
Cn1c(SCC(=O)c2ccccc2)nnc1-c1cccc(N)c1	77.2	59.6	-92.5*	88.7	-2	47	-1.3	103.7	107.7	106.0	105.5	104.7	RGS-Gao=59.6*
COc1cccc(CC2(CO)CCCN(Cc3ccc4c(c3)OCCO4)C2)c1 (stereo not drawn)	67.2	76.2	68.6	81.6	2	15	·	·	·	·	·	·
O=[N+]([O-])c1cccc(/C=N/n2c(COc3ccccc3)n[nH]c2=S)c1	116.9	117.9	271.6*[activator]	139.9	7	17	-1.5	92.8	87.5	85.0	88.9	75.4	RGS-Gao=117.9*
CCOC(=O)c1ccc[n+](CC(=O)c2ccc(OC)cc2)c1	105.2	99.4	106.2	101.0	5	10	·	·	·	·	·	·
O=[N+]([O-])c1ccc(Sc2ccccc2)nc1	98.0	100.2	106.0	103.0	5	13	·	·	·	·	·	·
Cc1ccc(S(=O)(=O)Nc2ccccc2/C=N/c2nc3ccccc3n2C)cc1	·	100.2	102.0	102.3	5	9	0.4	98.3	99.6	98.6	95.1	104.9
COc1ccccc1-n1c(-c2cn(C)nc2C)n[nH]c1=S	96.3	93.4	12.8*	65.7	0	6	0.5	89.1	92.7	85.0	88.1	84.4	RGS-Gao=93.4*
CCCCN(C)C(=O)C1CCN(CCCc2ccccc2)CC1	169.8*[activator]	120.9	94.6	89.3	291*	15	·	·	·	·	·	·	RGS-Gao=120.9*
CC1=C(C(=O)OCC2CCCO2)C(c2coc3ccccc3c2=O)C2=C(CC(C)(C)CC2=O)N1 (stereo not drawn)	92.1	95.2	97.0	97.4	9	14	·	·	·	·	·	·
